This note sets out measurements from PubChem BioAssay (NCATS).

Molecules are shown by their SMILES. Inconclusive results are not listed. Entries that show only a call come without a potency. The source made the active and inactive calls. The call rests on the fitted dose curve; in most records, active means well fitted inhibition curve with a large enough effect; inconclusive means small, poorly fitted or top-dose-only effect, or effect the other way; inactive means flat fitted curve, though single readings scatter.

The nature of this assay: qHTS for Inhibitors of Plasmodium falciparum (CP250) proliferation (AID 504320). The settings on record: P. falciparum CP250 in erythrocytes, SYBR Green DNA, 72 h; series mostly up to 6.7 µM. The essentials: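 Parasite growth measured as SYBR Green DNA fluorescence (ex 485, em 535 nm) after overnight lysis following 72 h culture at 37 °C, 0.3% parasitemia, 2.5% hematocrit. Values normalized against DMSO and 0.29 uM artemisinin controls, with plate-stack correction.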
A general note: Quantitative high-throughput screening tests each substance at several concentrations.
Turning to `CCCCc1nc2c(c3c1C[C@H](C)OC3)CN(C(=O)c1cc(I)ccc1F)CC2`, the Potency entry is “inactive”. Turning to `COC(=O)C1=C(C(=O)OC)[C@@H]2N(C)c3ccccc3[C@@]23C[C@@H](C(=O)OC)N(S(=O)(=O)c2cccs2)C3=N1`, the Potency entry was “inactive”. To `COC(=O)C1=C(C(=O)OC)[C@@H]2Nc3ccccc3[C@@]23C[C@@H](C(=O)OC)N=C3N1` belongs “inactive”; to `CCCCS(=O)(=O)N1C2=NC(C(=O)OC)=C(C(=O)OC)[C@@H]3N(C)c4ccccc4[C@]23C[C@H]1C(=O)OC`, “inactive”; to `CCCCc1nc2c(c3c1C[C@H](C)OC3)CN(S(=O)(=O)c1c(C)noc1C)CC2`, “inactive”.

With `CCOC(=O)CN1C(=O)N[C@@H](CCc2ccccc2)[C@H](C(C)=O)[C@H]1C`, the Potency entry was “inactive”. As to `COC(=O)CCCC1=CC2=C(c3ccccc3)C(=O)C(C)(OC(=O)C3CCCC3)C(=O)C2=CN1CCCOC(C)C` (stereo not drawn), the Potency entry was “inactive”. For the molecule `C[C@H]1Cc2c(COc3ccccc3)nc3c(c2CO1)CN(S(=O)(=O)c1ccc(C#N)cc1)CC3`, the Potency result is “inactive”.

As for `COC(=O)CCC(=O)OC1(C)C(=O)C=C2C=C(C3CC3)N(c3ccc(OC)cc3)C=C2C1=O` (stereo not drawn), the Potency entry was “inactive”. To `CC[C@@H](C)CN1C(=O)N[C@@H](c2ccccc2)C(C(C)=O)=C1C` belongs “inactive”; to `C=CCN1C=C2C(=O)C(C)(OC(=O)c3cnc4ccccc4n3)C(=O)C=C2C=C1/C=C/COC` (stereo not drawn), “inactive”.

As for `CCCCC1=CC2=CC(=O)C(C)(OC(=O)CC)C(=O)C2=CN1CCOC` (stereo not drawn), the Potency entry was “inactive”.

With `CCCCC1=CC2=CC(=O)C(C)(OC(=O)CC)C(=O)C2=CN1CCc1ccccn1` (stereo not drawn), the Potency entry is “inactive”.
